In a collection of fitness landscapes (doi:10.1016/j.celrep.2020.107928):
The full ranking holds about 81,000 sequences; the median of “one-hybrid fitness for binding parS DNA” is about -0.17, and the highest 2% start at about 0.51. For the sample, the highest values were picked, then their nearest neighbours and some sequences at random.

B1: Caulobacter ParB omega fusion; a variant is named by its letters at X, in order, B8GW30 (parent)
chain: MESVVVGEPGMSEGRRGLGRGLSALLGEVDAAPAQAPGEQLGGSREAPIEILQRNPDQPRRTFREEDLEDLSNSIREKGVLQPILVRPSPDTAGEYQIVAGERAWRAAQRAGLKTVPIMVRELDDLAVLEIGIIENVQRADLNVLEEALSYKVLMEKFERTQENIAQTIGKSXSHVANXMRLLXLPDEVQSYLVSGELTAXHARAIAAAADPVALAKQIIEGGLSVRETEALARKAPNLSAGKSKGGRPPRVKDTDTQALESDLSSVLGLDVSIDHRGSTGTLTITYATLEQLDDLCNRLTRGI

Variants of: B1
Experiment: one-hybrid fitness for binding parS DNA (scaled: cognate 1, non-cognate 0); higher = stronger binding
Conditions: with parS DNA site
In short: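 Pre- and post-selection plasmids were Illumina-sequenced, three replicate libraries were pooled, and any variant with under 10 reads was removed. The libraries were Caulobacter ParB with four specificity codons randomised, selected in E. coli USO through a HIS3 reporter whose site is 19 bp from the promoter. Cells grew 48 hours at 37°C on M9 without histidine, with 0.1 mM IPTG and 5 mM 3-AT. Fitness is the log change in variant-to-wild-type read ratio, rescaled against cognate and non-cognate.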

Variant	one-hybrid fitness for binding parS DNA
VPCS	≤ 0.2
QSKG	≤ 0.2
MNTS	≤ 0.2
SEHV	≤ 0.2
RLMV	≤ 0.2
TMAV	≤ 0.2
QAEE	≤ 0.2
RSDI	≤ 0.2
RMVC	0.96
RMVH	≤ 0.2
RMKQ	≤ 0.2
RMKF	0.439
RMVP	0.206
RMKC	0.849
EAIW	≤ 0.2
RKTH	≤ 0.2
RITH	0.214
RKTS	0.815
RTTP	≤ 0.2
RTTS	0.943
RITS	0.992
RTTH	0.232
RSTD	≤ 0.2
RSTS	0.986
RITN	0.409
RKTD	≤ 0.2

Variant	one-hybrid fitness for binding parS DNA
RSTH	0.234
IIGK	≤ 0.2
ENYG	≤ 0.2
PEAY	≤ 0.2
HKGC	≤ 0.2
KDVC	≤ 0.2
LAWM	≤ 0.2
IPRY	≤ 0.2
RCTS	0.984
RLTP	≤ 0.2
RHTS	0.893
RFTS	1.01
RFTH	≤ 0.2
RLTS	0.984
RLTH	0.232
RFTP	≤ 0.2
RHTP	≤ 0.2
RCTN	0.475
RHTN	0.384
RPTS	≤ 0.2
CLVL	≤ 0.2
FTSY	≤ 0.2
KNRS	≤ 0.2
LLFA	≤ 0.2
AVGG	≤ 0.2
AARP	≤ 0.2

Variant	one-hybrid fitness for binding parS DNA
SKSL	≤ 0.2
VMLN	≤ 0.2
SWPW	≤ 0.2
AGLI	≤ 0.2
MFAT	≤ 0.2
RATS	1
RMTS	0.975
RATD	≤ 0.2
RMTD	0.207
RATH	0.255
RMTN	0.45
RFVT	0.614
NFKT	≤ 0.2
RFVQ	≤ 0.2
RFKP	≤ 0.2
RFKT	0.902
RFVP	≤ 0.2
GMAG	≤ 0.2
DNQC	≤ 0.2
KSSE	≤ 0.2
PNYS	≤ 0.2
RTAF	0.256
RTFN	0.436
RTAC	0.98
RTFC	0.986
RTAN	0.429

Variant	one-hybrid fitness for binding parS DNA
RTFD	≤ 0.2
ITKL	≤ 0.2
KWHC	≤ 0.2
QGYA	≤ 0.2
NFMG	≤ 0.2
RHMY	0.383
RIMR	≤ 0.2
DFMG	≤ 0.2
RKMQ	≤ 0.2
RIMM	0.377
RKMM	0.283
RKMG	0.951
RHMK	≤ 0.2
RFMG	0.864
RIMG	0.996
RHMG	0.932
AATS	≤ 0.2
LNQW	≤ 0.2
ILSS	≤ 0.2
QYSS	≤ 0.2
QVQQ	≤ 0.2
YRRM	≤ 0.2
RSMG	0.962
RDMG	≤ 0.2
RCMG	1.03
RAMG	0.995

Variant	one-hybrid fitness for binding parS DNA
REMG	≤ 0.2
RRMR	≤ 0.2
RAMK	≤ 0.2
RRMG	0.806
RSMR	≤ 0.2
RRMM	≤ 0.2
RPMG	≤ 0.2
RAMY	0.435
LNGD	≤ 0.2
WSGR	≤ 0.2
IRPG	≤ 0.2
LHHS	≤ 0.2
PPPY	≤ 0.2
RTMK	≤ 0.2
RLMR	≤ 0.2
RTMR	≤ 0.2
RLMY	0.49
RMMQ	0.215
RMMH	≤ 0.2
RTMG	1
RMMG	0.985
RLMG	1.02
MPYE	≤ 0.2
MAAF	≤ 0.2
SSTQ	≤ 0.2
DFFS	≤ 0.2

Variant	one-hybrid fitness for binding parS DNA
VTNA	≤ 0.2
QCWG	≤ 0.2
SHRE	≤ 0.2
RRHI	≤ 0.2
TAII	≤ 0.2
LRVW	≤ 0.2
AKPV	≤ 0.2
QKYL	≤ 0.2
RMIH	0.223
RMPY	0.322
RMIG	0.947
RMIP	≤ 0.2
RMPG	0.775
RMPL	≤ 0.2
VWYT	≤ 0.2
HCQT	≤ 0.2
TAHC	≤ 0.2
RTKD	≤ 0.2
RTVP	≤ 0.2
RTVS	1
RTVN	0.387
RTKS	0.815
RTKH	0.439
